# Reference: the supplement of paper PMC4466140
# Experiments:
# Experiment in all cases: SPOT peptide array binding signal intensity (averaged, normalized) (arbitrary units (background-subtracted, floor 0; scale differs between SH3 domains)); higher = stronger binding of the SH3 domain to the peptide
# [1] = target: AgAbp1
# Method in brief: (§1)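 Cellulose membranes carried synthetic 15-mer peptides with cysteines swapped for serines. These were incubated overnight at 4°C with 10 μg/ml of GST-fused SH3 domains from four yeast species in TBS-based blocking buffer. Binding signal, detected with anti-GST antibody and quantified in Genespotter, is the normalized, background-subtracted spot intensity averaged over replicates, in arbitrary units specific to each domain.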
# [2] = target: AgBbc1
# Method in brief: as §1
# [3] = target: AgBem1-D1
# Method in brief: as §1
# [4] = target: AgBzz1-D1
# Method in brief: as §1
# [5] = target: AgBzz1-D2
# Method in brief: as §1
# [6] = target: AgCyk3
# Method in brief: as §1
# [7] = target: AgFus1
# Method in brief: as §1
# [8] = target: AgHof1
# Method in brief: as §1
# [9] = target: AgHse1
# Method in brief: as §1
# [10] = target: AgLsb1
# Method in brief: as §1
# [11] = target: AgLsb4
# Method in brief: as §1
# [12] = target: AgMyo5
# Method in brief: as §1
# [13] = target: AgNbp2
# Method in brief: as §1
# [14] = target: AgRvs167
# Method in brief: as §1
# [15] = target: AgSho1
# Method in brief: as §1
# [16] = target: AgSla1-D1-D2
# Method in brief: as §1
# [17] = target: AgSla1-D3
# Method in brief: as §1
# [18] = target: CaAbp1-D1
# Method in brief: as §1
# [19] = target: CaAbp1-D2
# Method in brief: as §1
# [20] = target: CaBbc1
# Method in brief: as §1
# [21] = target: CaBem1-D1
# Method in brief: as §1
# [22] = target: CaBzz1-D1
# Method in brief: as §1
# [23] = target: CaBzz1-D2
# Method in brief: as §1
# [24] = target: CaCyk3
# Method in brief: as §1
# [25] = target: CaFus1
# Method in brief: as §1
# [26] = target: CaHof1
# Method in brief: as §1
# [27] = target: CaHse1
# Method in brief: as §1
# [28] = target: CaLsb1
# Method in brief: as §1
# [29] = target: CaLsb4
# Method in brief: as §1
# [30] = target: CaMyo5
# Method in brief: as §1
# [31] = target: CaNbp2
# Method in brief: as §1
# [32] = target: CaRvs167
# Method in brief: as §1
# [33] = target: CaRvs167-3
# Method in brief: as §1
# [34] = target: CaSho1
# Method in brief: as §1
# [35] = target: CaSla1-D1-D2
# Method in brief: as §1
# [36] = target: CaSla1-D3
# Method in brief: as §1
# [37] = target: ScAbp1
# Method in brief: as §1
# [38] = target: ScBbc1
# Method in brief: as §1
# [39] = target: ScBem1-D1
# Method in brief: as §1
# [40] = target: ScBzz1-D1
# Method in brief: as §1
# [41] = target: ScBzz1-D2
# Method in brief: as §1
# [42] = target: ScCyk3
# Method in brief: as §1
# [43] = target: ScFus1
# Method in brief: as §1
# [44] = target: ScHof1
# Method in brief: as §1
# [45] = target: ScHse1
# Method in brief: as §1
# [46] = target: ScLsb1
# Method in brief: as §1
# [47] = target: ScLsb2
# Method in brief: as §1
# [48] = target: ScLsb3
# Method in brief: as §1
# [49] = target: ScLsb4
# Method in brief: as §1
# [50] = target: ScMyo3
# Method in brief: as §1
# [51] = target: ScMyo5
# Method in brief: as §1
# [52] = target: ScNbp2
# Method in brief: as §1
# [53] = target: ScPex13
# Method in brief: as §1
# [54] = target: ScRvs167
# Method in brief: as §1
# [55] = target: ScSho1
# Method in brief: as §1
# [56] = target: ScSla1-D1-D2
# Method in brief: as §1
# [57] = target: ScSla1-D3
# Method in brief: as §1
# [58] = target: SpAbp1-D1
# Method in brief: as §1
# [59] = target: SpBbc1
# Method in brief: as §1
# [60] = target: SpBzz1-D1
# Method in brief: as §1
# [61] = target: SpBzz1-D2
# Method in brief: as §1
# [62] = target: SpCyk3
# Method in brief: as §1
# [63] = target: SpHof1
# Method in brief: as §1
# [64] = target: SpHof1-2
# Method in brief: as §1
# [65] = target: SpHof1-3
# Method in brief: as §1
# [66] = target: SpHse1
# Method in brief: as §1
# [67] = target: SpLsb1
# Method in brief: as §1
# [68] = target: SpLsb4
# Method in brief: as §1
# [69] = target: SpMyo1
# Method in brief: as §1
# [70] = target: SpNbp2
# Method in brief: as §1
# [71] = target: SpPex13
# Method in brief: as §1
# [72] = target: SpRvs167
# Method in brief: as §1
# [73] = target: SpSla1-D1-D2
# Method in brief: as §1
# [74] = target: SpSla1-D3
# Method in brief: as §1
binder,measurement,setting,value
LYEAMPPTLPHRDWK,SPOT peptide array binding signal intensity,[1],1
same,SPOT peptide array binding signal intensity,[2],2.5
same,SPOT peptide array binding signal intensity,[3],13.5
same,SPOT peptide array binding signal intensity,[4],≤ 0
same,SPOT peptide array binding signal intensity,[5],≤ 0
same,SPOT peptide array binding signal intensity,[6],2
same,SPOT peptide array binding signal intensity,[7],33
same,SPOT peptide array binding signal intensity,[8],0.5
same,SPOT peptide array binding signal intensity,[9],50
same,SPOT peptide array binding signal intensity,[10],30.5
same,SPOT peptide array binding signal intensity,[11],518
same,SPOT peptide array binding signal intensity,[12],0.5
same,SPOT peptide array binding signal intensity,[13],154
same,SPOT peptide array binding signal intensity,[14],30.2
same,SPOT peptide array binding signal intensity,[15],26.5
same,SPOT peptide array binding signal intensity,[16],≤ 0
same,SPOT peptide array binding signal intensity,[17],≤ 0
same,SPOT peptide array binding signal intensity,[18],8
same,SPOT peptide array binding signal intensity,[19],1.5
same,SPOT peptide array binding signal intensity,[20],16.5
same,SPOT peptide array binding signal intensity,[21],16
same,SPOT peptide array binding signal intensity,[22],50.5
same,SPOT peptide array binding signal intensity,[23],27.2
same,SPOT peptide array binding signal intensity,[24],≤ 0
same,SPOT peptide array binding signal intensity,[25],327
same,SPOT peptide array binding signal intensity,[26],0.5
same,SPOT peptide array binding signal intensity,[27],150
same,SPOT peptide array binding signal intensity,[28],0.5
same,SPOT peptide array binding signal intensity,[29],806
same,SPOT peptide array binding signal intensity,[30],12
same,SPOT peptide array binding signal intensity,[31],141
same,SPOT peptide array binding signal intensity,[32],195
same,SPOT peptide array binding signal intensity,[33],6
same,SPOT peptide array binding signal intensity,[34],130
same,SPOT peptide array binding signal intensity,[35],25.5
same,SPOT peptide array binding signal intensity,[36],60.5
same,SPOT peptide array binding signal intensity,[37],≤ 0
same,SPOT peptide array binding signal intensity,[38],≤ 0
same,SPOT peptide array binding signal intensity,[39],≤ 0
same,SPOT peptide array binding signal intensity,[40],≤ 0
same,SPOT peptide array binding signal intensity,[41],21
same,SPOT peptide array binding signal intensity,[42],3
same,SPOT peptide array binding signal intensity,[43],95.5
same,SPOT peptide array binding signal intensity,[44],4.5
same,SPOT peptide array binding signal intensity,[45],15
same,SPOT peptide array binding signal intensity,[46],13
same,SPOT peptide array binding signal intensity,[47],2
same,SPOT peptide array binding signal intensity,[48],736
same,SPOT peptide array binding signal intensity,[49],636
same,SPOT peptide array binding signal intensity,[50],19.5
same,SPOT peptide array binding signal intensity,[51],0.5
same,SPOT peptide array binding signal intensity,[52],252
same,SPOT peptide array binding signal intensity,[53],807
same,SPOT peptide array binding signal intensity,[54],374
same,SPOT peptide array binding signal intensity,[55],257
same,SPOT peptide array binding signal intensity,[56],46
same,SPOT peptide array binding signal intensity,[57],85.5
same,SPOT peptide array binding signal intensity,[58],≤ 0
same,SPOT peptide array binding signal intensity,[59],2
same,SPOT peptide array binding signal intensity,[60],67
same,SPOT peptide array binding signal intensity,[61],0.5
same,SPOT peptide array binding signal intensity,[62],3
same,SPOT peptide array binding signal intensity,[63],2
same,SPOT peptide array binding signal intensity,[64],2
same,SPOT peptide array binding signal intensity,[65],0.5
same,SPOT peptide array binding signal intensity,[66],78.5
same,SPOT peptide array binding signal intensity,[67],2.25
same,SPOT peptide array binding signal intensity,[68],1290
same,SPOT peptide array binding signal intensity,[69],32.5
same,SPOT peptide array binding signal intensity,[70],22.5
same,SPOT peptide array binding signal intensity,[71],38.5
same,SPOT peptide array binding signal intensity,[72],282
same,SPOT peptide array binding signal intensity,[73],1
same,SPOT peptide array binding signal intensity,[74],21
